Results as given in PubChem BioAssay (NCATS).
Results filed as inconclusive are left out. A call without a number means that no potency is given here. Calls of active or inactive are those of the source. Unless noted, calls follow the shape of the dose curve; as a rule, active = well fitted curve in the direction sought with a large enough effect; inconclusive = small, poorly fitted or top-dose-only effect, or another doubt; inactive = no such curve, though single readings can be large; an effect the other way counts as inactive or inconclusive.

Assays:
[1] = target: Flap endonuclease 1 (Homo sapiens) (UniProt P39748); experiment: qHTS Validation Assay for the Inhibitors of Human Flap endonuclease 1 (FEN1) (AID 488816)
Summary of the method: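 qHTS format: compounds and 10 nM FEN1 incubated 15 min at room temperature before adding 50 nM substrate. Cleavage followed by reads at 0 and 15 min; normalized data fitted to a four-parameter Hill curve.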

[2] = target: M-phase phosphoprotein 8 (Homo sapiens) (UniProt Q99549); experiment: qHTS Validation Assay for Inhibitors for MPP8 Chromodomain Interactions with Methylated Histone Tails (AID 488949);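 also: AlphaScreen signal from MPP8 chromodomain bound to biotinylated H3K9me3 peptide; top concentration of the series differs between compounds; nearly all actives have a fitted effect of over 55% in size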
Summary of the method: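 AlphaScreen read-out: streptavidin donor and nickel chelate acceptor beads (final 10 ug/mL), 30 min in the dark at RT. Complex of 50 nM MPP8 and 50 nM b-H3(1-18)K9me3 peptide had been exposed to compounds for 30 min beforehand.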

[3] = target: Chromobox protein homolog 1 (Homo sapiens) (UniProt P83916); experiment: qHTS Validation Assay for Inhibitors of HP1-beta Chromodomain Interactions with Methylated Histone Tails (AID 488953);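 also: loss of AlphaScreen luminescence from HP1-beta binding biotinylated H3K9me3 peptide; series mostly up to about 110 µM; nearly all actives have a fitted effect of over 50% in size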
Summary of the method: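 Disruption of preformed HP1-beta:H3K9me3 peptide complexes (both 50 nM, PBS pH 7.4 with 0.01% Tween-20) is measured by AlphaScreen after 30 min compound exposure at room temperature, using streptavidin donor and nickel chelate acceptor beads at 10 ug/mL final.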

[4] = target: Methanococcus maripaludis chaperonin (MmCpn) (UniProt Q6LX38); experiment: High-Throughput Screening for Modulators of Cytosolic Chaperonin Activity: MmCpn Primary Screen (AID 488978);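 also: 50 nM MmCpn enzyme hydrolysing 30 µM ATP at 37 °C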
Summary of the method: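 ADP formation read by HTRF Transcreener, 665/590 nm emission after 320 nm excitation. Enzyme: archaeal chaperonin at 50 nM final; substrate ATP 30 uM final; 10 min, 37C, after 5 min compound preincubation at RT.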

[5] = target: Transient receptor potential cation channel subfamily V member 1 (Homo sapiens) (UniProt Q8NER1); experiment: HTS Assay for Compounds that Act as Enhancers of the Vanilloid Receptor 1 (AID 488979)
Summary of the method: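 Calcium influx kinetics via Fluo-8 (480/520 nm) in TRPV1-expressing cells, 2000/well cultured overnight at 35.5C. Compound-alone read 3 min (agonist phase), followed by EC20 capsaicin challenge for 2 min (enhancer phase).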

[6] = target: D(1A) dopamine receptor (Homo sapiens) (UniProt P21728); experiment: HTS Assay for Allosteric Agonists of the Human D1 Dopamine Receptor: Primary Screen for Agonists (AID 488981)
Summary of the method: (§1)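 Calcium flux in an inducible, force-coupled HEK293 Trex D1 line (overnight at 30 C): agonist mode is the 180 s kinetic read after compound; potentiator mode is the following 180 s read after dopamine at EC20.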

[7] = target: D(1A) dopamine receptor (Homo sapiens) (UniProt P21728); experiment: HTS Assay for Allosteric Agonists of the Human D1 Dopamine Receptor: Primary Screen for Potentiators (AID 488982)
Summary of the method: as §1

[8] = target: D(1A) dopamine receptor (Homo sapiens) (UniProt P21728); experiment: HTS Assay for Allosteric Agonists of the Human D1 Dopamine Receptor: Primary Screen for Antagonists (AID 488983);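 also: calcium flux response to an EC80 dopamine challenge measured with no-wash dye; nearly all actives have a fitted effect of over 65% in size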
Summary of the method: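 Kinetic fluorescence at 1 cycle/sec tracked intracellular calcium in force-coupled, tetracycline-inducible HEK293 T-REx D1 cells. Loss of response to an EC80 dopamine dose, given 180 s after compound, marked antagonists.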

[9] = Validation screen for small molecules that induce genotoxicity in human embryonic kidney (HEK293T) cells expressing luciferase-tagged ELG1 (AID 493106); also: potency is read from the fitted curve at half-maximal effect
Summary of the method: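 Cells were dispensed at 2,000 per well, then 23 nL compound or DMSO was pinned in. After 16 hr at 37 °C and 5% CO2, ONE-Glo reagent was added. Luciferase activity was measured following 30 min at room temperature.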

[10] = target: ATPase family AAA domain-containing protein 5 (Homo sapiens) (UniProt Q96QE3); experiment: Validation screen for small molecules that inhibit ELG1-dependent DNA repair in human embryonic kidney (HEK293T) cells expressing luciferase-tagged ELG1 (AID 493107);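 also: cells co-treated with the DNA-damaging agent 5-fluorouridine alongside compound; series mostly up to about 46 µM; inhibitors lower the ELG1-luciferase luminescence signal; nearly all actives have a fitted effect of over 70% in size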
Summary of the method: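 Cells are dispensed in 1536-well format, then 5-fluorouridine and compound are pinned in. After a 16 hr incubation at 37 °C and 5% CO2, ONE-Glo is added and luciferase measured on a CCD imager.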

[11] = target: Thyrotropin-releasing hormone receptor (Homo sapiens) (UniProt P34981); experiment: qHTS for Small Molecule Agonists and Allosteric Enhancers of Human TRH Receptor: Validation Screen for Agonists (AID 493127;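 active = calcium activation more than 3 SD above the typical response in the agonist read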;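 also: intracellular calcium rise by fluo-8 fluorescence before TRH EC20 addition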); details: TRH receptor agonist cell assay; at 2 µM; stronger effect = higher value
Summary of the method: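 Compounds are added by online pintool to dye-loaded TRHR cells while fluorescence is recorded every second. A rise in calcium signal during the agonist read marks activation; a later 10 nM TRH addition (EC20) serves the separate enhancer mode.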

[12] = Nrf2 qHTS screen for inhibitors: Validation (AID 493153; active = well fitted inhibition curve with a large enough effect in the main read-out, with a control signal flat, not every such curve was filed as active); details: Potency: luciferase luminescence; viability change: measured here: cytotoxicity max response
Summary of the method: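 A549 ARE_Fluc, 5% FBS OPTI-MEM; cpd titration, 18-24 h, 37°C/5% CO2. Read 1: CellTiter-Fluor (Ex 405/Em 525), cytotox. Read 2: luciferase lum, Nrf2 activity.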

[13] = qHTS for Inhibitors of Cell Surface uPA Generation: Validation Assay (AID 493164);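 also: RAW 264.7 macrophage cells exposed to compound for 18 h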
Summary of the method: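 ATP-Lite luminescence read-out: ATP remains high when uPA activity-dependent LF translocation into the cytoplasm is blocked. RAW 264.7 cells, 18 h compound exposure at 37 C; 7-point titration, 2.45 nM to 38.3 uM final.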

[14] = target: Galactokinase (Homo sapiens) (UniProt P51570); experiment: qHTS Validation Assay for Inhibitors of Human Galactokinase (GALK) (AID 493189)
Summary of the method: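 Luminescence from leftover ATP (Kinase-Glo Plus, 10 min) served as read-out after a 1 h room-temperature reaction of 5 nM GALK, 100 uM galactose and 35 uM ATP at pH8.0.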

[15] = Validation screen for small molecules that induce DNA re-replication in SW480 colon adenocarcinoma cells (AID 504364)
Summary of the method: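 Image-based qHTS: compounds were incubated with SW480 cells for 48 hr, nuclei stained with Hoechst, and per-nucleus fluorescence intensity scanned to flag cells with excess DNA content.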

[16] = target: Peptidyl-prolyl cis-trans isomerase NIMA-interacting 1 (Homo sapiens) (UniProt Q13526); experiment: qHTS Validation Assay to Find Inhibitors of Pin1 (AID 504536; active = well fitted inhibition curve with a large enough effect in the polarisation, with a control signal flat, not every such curve was filed as active; the % refers to the polarisation)
Summary of the method: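 Fluorescence polarization competition: compounds (titration) displace HiFluor-488-labeled Pin1-1b peptide from Pin1 (0.3 uM final) in pH 7.5 HEPES buffer with DTT, 10 min at room temperature; %Activity normalized to no-enzyme wells, curves fitted.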

[17] = target: Phosphoglycerate kinase, glycosomal (Trypanosoma brucei brucei) (UniProt P07378); experiment: qHTS Validation Assay to Find Inhibitors of Phosphoglycerate Kinase (AID 504547)
Summary of the method: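 Luminescence end-point (Kinase-Glo Plus, 10 min) after a 60 min room-temperature coupled reaction. GAPDH at 100nM final supplies 1,3-BPG to PGK. Buffer: 100mM TEA pH 7.6, 5mM MgCl2, 0.01% Tween-20. Wells lacking PGK served as controls.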

[18] = target: Thyrotropin receptor (Homo sapiens) (UniProt P16473); experiment: qHTS Assay for Antagonists of the Thyroid Stimulating Hormone Receptor (AID 488980); also: series mostly up to about 58 µM
Summary of the method: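 TSHR-HEK293 cells; 70 uM RO 20-1724 PDE inhibitor; compound + EC80 TSH (4 nM final); anti-cAMP cryptate antibody/cAMP-d2 in lysis buffer, 30 min RT; HTRF 665/620 nm read.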

[19] = target: ATP-dependent 6-phosphofructokinase (Trypanosoma brucei brucei) (UniProt O15648); experiment: qHTS Assay to Find Inhibitors of T. brucei phosphofructokinase: hit validation (AID 492961);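 also: luminescence reports ADP formed as PFK phosphorylates fructose-6-phosphate with ATP; series mostly up to about 51 µM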
Summary of the method: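 Measures ADP output of PFK (1.25 nM) at 0.1 mM ATP, 0.5 mM F6P, pH 8.0 TEA buffer with 5 mM MgCl2. No-enzyme wells define full inhibition; uninhibited enzyme wells define zero.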

Thyrotropin-releasing hormone receptor (Homo sapiens), sequence (P34981 whole entry, looked up): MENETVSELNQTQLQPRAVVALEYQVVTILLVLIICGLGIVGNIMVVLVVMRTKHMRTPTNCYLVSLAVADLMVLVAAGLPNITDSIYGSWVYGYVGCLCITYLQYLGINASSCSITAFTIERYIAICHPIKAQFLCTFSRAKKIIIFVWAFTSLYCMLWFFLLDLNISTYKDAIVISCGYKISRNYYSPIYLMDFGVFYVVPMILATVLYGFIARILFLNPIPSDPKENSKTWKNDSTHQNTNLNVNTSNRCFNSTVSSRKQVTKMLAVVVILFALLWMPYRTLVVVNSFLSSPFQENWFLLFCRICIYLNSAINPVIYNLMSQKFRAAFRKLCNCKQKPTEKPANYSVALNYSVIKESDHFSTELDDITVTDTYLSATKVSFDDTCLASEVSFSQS
Peptidyl-prolyl cis-trans isomerase NIMA-interacting 1 (Homo sapiens), sequence (Q13526 whole entry, looked up): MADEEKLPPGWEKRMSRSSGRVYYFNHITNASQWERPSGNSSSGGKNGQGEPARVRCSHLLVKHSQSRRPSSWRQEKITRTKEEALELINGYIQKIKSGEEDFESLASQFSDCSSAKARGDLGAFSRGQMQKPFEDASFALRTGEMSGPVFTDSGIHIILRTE
Chromobox protein homolog 1 (Homo sapiens), sequence (P83916 whole entry, looked up): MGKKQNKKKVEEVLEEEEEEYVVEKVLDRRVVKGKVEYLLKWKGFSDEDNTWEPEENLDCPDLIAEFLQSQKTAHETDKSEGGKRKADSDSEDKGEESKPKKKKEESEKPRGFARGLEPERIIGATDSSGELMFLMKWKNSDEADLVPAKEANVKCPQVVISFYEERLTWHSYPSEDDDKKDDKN
D(1A) dopamine receptor (Homo sapiens), sequence (P21728 whole entry, looked up): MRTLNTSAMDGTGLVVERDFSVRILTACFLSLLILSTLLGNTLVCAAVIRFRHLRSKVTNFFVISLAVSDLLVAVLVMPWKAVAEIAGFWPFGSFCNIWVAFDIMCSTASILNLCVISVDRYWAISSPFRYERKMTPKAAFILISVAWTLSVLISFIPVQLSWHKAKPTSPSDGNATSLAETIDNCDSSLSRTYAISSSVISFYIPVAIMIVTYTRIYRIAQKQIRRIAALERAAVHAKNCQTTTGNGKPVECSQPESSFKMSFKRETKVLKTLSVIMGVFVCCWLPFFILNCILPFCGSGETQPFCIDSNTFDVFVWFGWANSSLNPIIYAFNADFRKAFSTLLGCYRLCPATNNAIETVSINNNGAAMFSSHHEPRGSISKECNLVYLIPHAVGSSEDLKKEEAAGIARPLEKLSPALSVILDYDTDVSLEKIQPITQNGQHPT
Flap endonuclease 1 (Homo sapiens), sequence (P39748 whole entry, looked up): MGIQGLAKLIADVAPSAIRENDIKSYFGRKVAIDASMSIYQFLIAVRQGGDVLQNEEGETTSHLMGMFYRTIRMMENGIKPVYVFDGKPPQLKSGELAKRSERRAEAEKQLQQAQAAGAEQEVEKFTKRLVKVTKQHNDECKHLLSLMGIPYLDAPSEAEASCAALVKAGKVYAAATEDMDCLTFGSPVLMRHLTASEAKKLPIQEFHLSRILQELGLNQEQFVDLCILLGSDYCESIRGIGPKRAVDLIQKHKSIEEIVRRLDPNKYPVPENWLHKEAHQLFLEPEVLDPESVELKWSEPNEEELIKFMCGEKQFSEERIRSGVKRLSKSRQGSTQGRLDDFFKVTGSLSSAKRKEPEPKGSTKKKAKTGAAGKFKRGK
Galactokinase (Homo sapiens), sequence (P51570 whole entry, looked up): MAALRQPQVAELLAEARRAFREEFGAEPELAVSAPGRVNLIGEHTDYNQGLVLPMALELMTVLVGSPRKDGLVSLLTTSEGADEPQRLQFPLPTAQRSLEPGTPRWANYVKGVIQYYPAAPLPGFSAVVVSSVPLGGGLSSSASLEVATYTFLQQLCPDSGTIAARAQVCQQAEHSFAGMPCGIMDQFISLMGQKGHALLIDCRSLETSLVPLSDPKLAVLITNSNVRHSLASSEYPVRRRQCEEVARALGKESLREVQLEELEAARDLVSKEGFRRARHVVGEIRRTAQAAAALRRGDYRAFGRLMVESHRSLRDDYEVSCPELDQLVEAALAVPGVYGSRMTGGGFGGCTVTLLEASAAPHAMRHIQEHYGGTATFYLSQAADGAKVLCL
Transient receptor potential cation channel subfamily V member 1 (Homo sapiens), sequence (Q8NER1 whole entry, looked up): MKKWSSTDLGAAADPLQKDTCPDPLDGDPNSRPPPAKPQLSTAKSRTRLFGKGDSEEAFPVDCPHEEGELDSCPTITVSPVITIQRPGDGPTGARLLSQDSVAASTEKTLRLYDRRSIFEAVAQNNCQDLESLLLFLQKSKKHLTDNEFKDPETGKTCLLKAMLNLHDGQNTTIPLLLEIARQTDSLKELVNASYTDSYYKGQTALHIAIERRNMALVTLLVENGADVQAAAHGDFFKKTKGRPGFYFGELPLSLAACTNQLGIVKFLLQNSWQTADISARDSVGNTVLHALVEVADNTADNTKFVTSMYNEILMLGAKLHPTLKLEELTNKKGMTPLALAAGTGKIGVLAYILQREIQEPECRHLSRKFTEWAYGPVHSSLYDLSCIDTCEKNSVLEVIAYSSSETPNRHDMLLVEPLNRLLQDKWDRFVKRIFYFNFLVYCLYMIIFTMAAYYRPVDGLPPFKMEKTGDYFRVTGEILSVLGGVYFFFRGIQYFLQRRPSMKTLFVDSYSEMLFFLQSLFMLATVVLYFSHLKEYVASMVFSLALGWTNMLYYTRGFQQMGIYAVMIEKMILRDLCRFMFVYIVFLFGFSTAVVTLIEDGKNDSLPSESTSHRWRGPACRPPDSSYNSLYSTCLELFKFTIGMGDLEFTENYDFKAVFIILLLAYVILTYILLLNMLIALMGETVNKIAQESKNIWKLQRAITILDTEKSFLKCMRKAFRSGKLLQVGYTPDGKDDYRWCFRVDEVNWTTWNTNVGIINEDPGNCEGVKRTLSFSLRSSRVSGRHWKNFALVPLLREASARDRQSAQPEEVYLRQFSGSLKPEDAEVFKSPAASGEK
Phosphoglycerate kinase, glycosomal (Trypanosoma brucei brucei), sequence (P07378 whole entry, looked up): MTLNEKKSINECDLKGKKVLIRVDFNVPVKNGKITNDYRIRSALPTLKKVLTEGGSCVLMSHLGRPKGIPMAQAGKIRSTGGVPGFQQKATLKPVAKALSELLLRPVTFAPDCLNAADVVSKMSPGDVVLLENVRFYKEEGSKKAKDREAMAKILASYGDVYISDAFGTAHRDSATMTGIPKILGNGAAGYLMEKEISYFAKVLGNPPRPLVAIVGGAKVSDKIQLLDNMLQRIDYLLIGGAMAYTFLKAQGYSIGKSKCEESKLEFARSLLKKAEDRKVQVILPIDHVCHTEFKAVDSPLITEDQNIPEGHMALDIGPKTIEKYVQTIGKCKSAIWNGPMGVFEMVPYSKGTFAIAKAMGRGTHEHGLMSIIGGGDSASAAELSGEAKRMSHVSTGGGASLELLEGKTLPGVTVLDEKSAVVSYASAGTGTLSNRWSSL
Methanococcus maripaludis chaperonin (MmCpn), sequence (Q6LX38 1-543): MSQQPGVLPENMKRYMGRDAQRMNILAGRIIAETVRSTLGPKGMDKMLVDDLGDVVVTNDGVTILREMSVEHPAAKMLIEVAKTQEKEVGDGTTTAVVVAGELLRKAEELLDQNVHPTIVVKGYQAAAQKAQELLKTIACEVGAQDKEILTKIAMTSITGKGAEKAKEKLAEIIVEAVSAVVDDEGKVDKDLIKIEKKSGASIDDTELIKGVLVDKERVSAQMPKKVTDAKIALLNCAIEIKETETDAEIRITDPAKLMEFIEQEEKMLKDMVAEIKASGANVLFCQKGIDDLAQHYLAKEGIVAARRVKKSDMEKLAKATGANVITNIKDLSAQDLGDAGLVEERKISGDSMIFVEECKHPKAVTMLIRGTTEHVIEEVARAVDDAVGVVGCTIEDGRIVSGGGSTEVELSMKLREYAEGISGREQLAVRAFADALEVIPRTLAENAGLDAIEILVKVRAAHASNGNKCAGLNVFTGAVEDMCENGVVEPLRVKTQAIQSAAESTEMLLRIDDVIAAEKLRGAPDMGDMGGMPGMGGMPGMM
M-phase phosphoprotein 8 (Homo sapiens), sequence (Q99549 whole entry, looked up): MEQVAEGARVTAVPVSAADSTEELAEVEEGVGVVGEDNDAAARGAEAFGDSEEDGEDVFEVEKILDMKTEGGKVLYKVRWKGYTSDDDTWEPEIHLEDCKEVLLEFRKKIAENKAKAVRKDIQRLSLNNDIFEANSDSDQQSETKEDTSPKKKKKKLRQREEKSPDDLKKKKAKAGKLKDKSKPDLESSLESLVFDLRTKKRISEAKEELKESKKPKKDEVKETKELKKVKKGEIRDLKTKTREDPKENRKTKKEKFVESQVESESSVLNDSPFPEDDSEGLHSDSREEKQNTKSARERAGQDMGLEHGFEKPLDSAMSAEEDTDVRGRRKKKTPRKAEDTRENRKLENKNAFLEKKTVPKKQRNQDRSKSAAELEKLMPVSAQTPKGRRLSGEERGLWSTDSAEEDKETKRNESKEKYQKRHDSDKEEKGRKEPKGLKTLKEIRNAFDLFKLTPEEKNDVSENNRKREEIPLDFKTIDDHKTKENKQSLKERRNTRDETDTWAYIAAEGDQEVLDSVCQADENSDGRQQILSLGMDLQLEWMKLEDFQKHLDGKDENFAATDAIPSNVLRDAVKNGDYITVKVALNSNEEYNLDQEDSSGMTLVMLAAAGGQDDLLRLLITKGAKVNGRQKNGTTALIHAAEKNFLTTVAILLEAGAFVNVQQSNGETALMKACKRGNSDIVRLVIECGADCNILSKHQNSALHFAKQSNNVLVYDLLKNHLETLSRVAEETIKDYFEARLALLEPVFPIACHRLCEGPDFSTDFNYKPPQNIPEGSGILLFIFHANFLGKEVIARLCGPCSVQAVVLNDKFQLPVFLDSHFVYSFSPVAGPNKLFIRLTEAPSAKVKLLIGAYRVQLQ

SMILES	Potency [1]	Potency [2]	Potency [3]	outcome [4]	outcome [5]	Potency [6]	Potency [7]	Potency [8]	Potency [9]	Potency [10]	activation [11]	Potency [12]	viability change [12]	outcome [13]	outcome [14]	Potency [15]	Potency [16]	Potency [17]	outcome [18]	Potency [19]
CC(N)c1cccc(Cl)c1Cl (configuration not stated)	inactive	inactive	inactive	inactive	inactive	inactive	inactive	inactive	inactive	inactive	-0.188% (inactive)	inactive	5.17%	inactive	inactive	inactive	inactive	inactive	–	–
C[N+](C)(C)CC#CCOC(=O)Nc1cccc(Cl)c1	inactive	inactive	inactive	inactive	inactive	inactive	–	inactive	inactive	–	0.875% (inactive)	inactive	-2.28%	inactive	inactive	inactive	inactive	inactive	inactive	–
COc1ccc2c(c1)[C@@]13CCCC[C@H]1[C@@H](C2)NCC3	inactive	inactive	inactive	inactive	–	inactive	inactive	inactive	inactive	inactive	0.0625% (inactive)	–	–	inactive	inactive	inactive	inactive	inactive	–	–
C=CCN(C1=NCCN1)c1c(Cl)cccc1Cl	inactive	inactive	inactive	inactive	–	inactive	–	inactive	–	inactive	–	inactive	-5.34%	inactive	–	–	inactive	inactive	–	inactive
O=[N+]([O-])c1cc(O)c(O)c([N+](=O)[O-])c1	inactive	inactive	inactive	inactive	inactive	inactive	inactive	inactive	–	–	-0.438% (inactive)	–	–	inactive	inactive	inactive	inactive	inactive	–	–
CCCC[N+]1(C)C2CC(OC(=O)[C@H](CO)c3ccccc3)CC1C1OC12 (some centres not stated)	inactive	inactive	inactive	inactive	–	inactive	inactive	inactive	inactive	inactive	–	inactive	-6.93%	inactive	–	–	inactive	inactive	–	–
CCCCCCCCCCCCCC(=O)O[C@@H]1[C@@H](C)[C@@]2(O)[C@@H](C=C(CO)C[C@@]3(O)C(=O)C(C)=C[C@@H]23)C2C(C)(C)[C@@]21OC(C)=O (some centres not stated)	inactive	inactive	inactive	inactive	inactive	inactive	–	inactive	4.1 nM (active)	–	0.75% (inactive)	inactive	-19.6%	–	inactive	inactive	inactive	inactive	–	–
Oc1ccc2c3c1O[C@H]1c4[nH]c5ccccc5c4C[C@@]4(O)C(C2)N(CC2CC2)CCC314 (some centres not stated)	inactive	inactive	inactive	inactive	–	inactive	–	inactive	inactive	inactive	1.69% (inactive)	inactive	-8.87%	inactive	inactive	inactive	inactive	inactive	–	–
